Calls of active or inactive are those of the source. No rule for the calls is given here.
Molecular target: Estrogen receptor (Homo sapiens) (UniProt P03372)
Assay: ERalpha ligand binders by competition, primary screen, cell-based, Cos7 ERalpha-GFP, flow cytometry (AID 1211);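 also: 0% = DMSO vehicle wells and 100% = no E2-Alexa633 signal left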
Conditions: fluorescent ligand competition, stronger effect = higher value

Sequence of Estrogen receptor (Homo sapiens) (P03372 whole entry, looked up): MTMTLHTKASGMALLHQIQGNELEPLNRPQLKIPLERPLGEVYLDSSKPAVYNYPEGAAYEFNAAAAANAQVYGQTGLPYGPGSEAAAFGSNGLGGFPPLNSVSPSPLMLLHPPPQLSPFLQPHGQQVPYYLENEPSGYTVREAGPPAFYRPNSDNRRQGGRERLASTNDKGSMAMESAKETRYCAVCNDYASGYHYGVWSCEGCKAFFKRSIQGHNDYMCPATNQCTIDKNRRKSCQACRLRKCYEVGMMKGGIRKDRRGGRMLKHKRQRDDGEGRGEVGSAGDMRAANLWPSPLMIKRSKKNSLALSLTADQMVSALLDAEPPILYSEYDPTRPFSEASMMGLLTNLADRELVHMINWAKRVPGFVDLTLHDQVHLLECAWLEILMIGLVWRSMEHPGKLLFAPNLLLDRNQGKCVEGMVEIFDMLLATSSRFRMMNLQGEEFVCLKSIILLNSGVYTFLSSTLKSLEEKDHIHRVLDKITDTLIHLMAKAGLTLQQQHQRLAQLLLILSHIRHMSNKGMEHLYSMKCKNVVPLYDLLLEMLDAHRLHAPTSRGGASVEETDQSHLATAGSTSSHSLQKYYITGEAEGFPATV

| SMILES | inhibition of ligand binding (at 10 µM) | inhibition of ligand binding (binding inhibition, at 0.1 µM) |
| --- | --- | --- |
| FC(F)(F)c1ccc2c(c1)C1C=CCC1C(c1ccncc1)N2 (stereo not drawn) | 61% (inactive) | 27% |
| COc1cc2c(cc1OC)C(Cc1ccc(O)cc1)NCC2 (stereo not drawn) | 26% (inactive) | 32% |
| Nc1ccc2nn(-c3cccc4ccccc34)nc2c1 | 0% (inactive) | 12% |
| Cc1ccc(-c2n[nH]c(=S)n2/N=C/C=C\c2ccccc2[N+](=O)[O-])cc1 | 40% (inactive) | 57% |
| Cc1ccc(NC(=O)CN2C(=O)S/C(=C/c3ccc(-c4cc(C(=O)O)ccc4C)o3)C2=O)cc1C | 50% (inactive) | 39% |
| CC1CC(C(F)(F)C(F)(F)F)n2nc(C(=O)O)cc2N1 (stereo not drawn) | 9% (inactive) | 9% |
| CCOC(=O)Cc1cc(=O)n2[nH]c(-c3ccc(C)cc3)cc2n1 | 0% (inactive) | 25% |
| O=S(=O)(NCC(O)COCc1ccco1)c1cccs1 (stereo not drawn) | 7% (inactive) | 4% |
| COc1ccc(OC)c(N2C(=O)[C@@H]3C(c4ccccc4Cl)=NO[C@@H]3C2=O)c1 | 57% (inactive) | 24% |
| CC1=C(SCCC#N)S/C(=C2\SC(C)=C(SCCC#N)S2)S1 | 59% (inactive) | 11% |
| CCCNCC1COc2ccccc2O1 (stereo not drawn) | 2% (inactive) | 21% |
| CCCCN(CCCC)S(=O)(=O)c1ccc(NC(=O)Cc2cccs2)cc1 | 61% (inactive) | 46% |
| COc1nnc(-c2ccc(C(=O)N3C[C@@H]4C[C@H](C3)c3cccc(=O)n3C4)cc2)c2ccccc12 | 1% (inactive) | 6% |
| CCN(CC)c1ccc2c(c1)oc(=O)c1c(Cl)cc(=O)oc12 | 23% (inactive) | 4% |
| CCOC(=O)Cn1cnc2sc3c(c2c1=O)CCC3 | 23% (inactive) | 13% |
| Cc1ccc(-c2nn3c(C)nnc3s2)cc1NC(=O)COc1ccc(Cl)cc1 | 38% (inactive) | 42% |
| Cc1ccc(-n2nnnc2SCC(=O)Nc2ccc3c(c2)COC3=O)cc1C | 27% (inactive) | 9% |
| O=C1C=CC(O)(c2cc(=O)c3c(O)cc(O)cc3o2)C=C1 | 38% (inactive) | 42% |
| O=c1c2c([nH]c3ccccc13)C(=C1CCCC1)CC2 | 0% (inactive) | 36% |
| COC(=O)c1ccc2c(=O)n(CCCCCC(=O)NCc3ccc4c(c3)OCO4)c(=O)[nH]c2c1 | 19% (inactive) | 18% |

| SMILES | inhibition of ligand binding (at 10 µM) | inhibition of ligand binding (binding inhibition, at 0.1 µM) |
| --- | --- | --- |
| N#CC1=C(N)OC2=C(CCC/C2=C/c2ccoc2)C1c1ccoc1 (stereo not drawn) | 56% (inactive) | 40% |
| CN=c1scc(C)n1/N=C/c1ccc(O)cc1O | 0% (inactive) | 3% |
| COc1cc(C=C(c2nc3ccccc3s2)c2nc3ccccc3s2)ccc1O | 31% (inactive) | 35% |
| Oc1ccccc1-c1nnc(SCCN2CCOCC2)n1Cc1ccccc1 | 32% (inactive) | 44% |
| O=C(Nc1ccccc1N1CCOCC1)c1cc(-c2ccco2)nc2ccccc12 | 15% (inactive) | 22% |
| COc1ccc(-c2nn(-c3ccccc3)cc2/C=C2/SC(=S)N(Cc3ccco3)C2=O)c(C)c1 | 21% (active) | 67% |
| Cc1ccc(Oc2cc(N3CCOCC3)nc(-c3ccccc3)n2)cc1 | 13% (active) | 66% |
| COc1ccc2c(c1)c(=O)oc1cc(OCC(=O)NC3CCCCC3)ccc12 | 60% (inactive) | 60% |
| COc1ccc(N=C2NC(=O)S/C2=C\c2ccc(N(C)C)cc2)cc1 | 39% (inactive) | 8% |
| CCOc1ccc(C2C3=C(Nc4nc(N)[nH]c(=O)c42)c2ccccc2C3=O)cc1 (stereo not drawn) | 50% (inactive) | 26% |
| COC(=O)c1ccc2c(=O)n(CC3CCCO3)c(SCC(=O)Nc3ccccc3Cl)nc2c1 (stereo not drawn) | 45% (inactive) | 37% |
| O=C(Nc1nccs1)c1ccc2nccnc2c1 | 33% (inactive) | 24% |
| C[C@@H]1O[C@@H](Oc2c(-c3cc(O)c(O)c(O)c3)oc3cc(O)cc(O)c3c2=O)[C@H](O)[C@H](O)[C@H]1O | 52% (inactive) | 26% |
| CC(=O)Nc1ccc(OC(=O)CC2SC(=O)NC2=O)cc1 (stereo not drawn) | 51% (inactive) | 60% |
| O=c1oc2c(O)c(O)cc3c(=O)oc4c(O)c(O)cc1c4c23 | 0% (inactive) | 4% |
| O=C(O)c1ccc2c(c1)-c1nc3ccccc3n1C2=O | 32% (inactive) | 5% |
| O=C(Nc1ccc(N2CCCC2)cc1)C(c1ccccc1)c1ccccc1 | 63% (inactive) | 7% |
| Nc1ccc2nc(-c3cccnc3)[nH]c2c1 | 44% (inactive) | 26% |
| COC(=O)c1ccc(-c2n[nH]c(=O)c3ccccc23)cc1 | 0% (inactive) | 16% |

From PubChem BioAssay AID1211 (NMMLSC, 2008)
